The source of these data is publication PMC5540273 (PLoS ONE, 2017).

Among the test systems are S6K1; SBK1; SGK2; SGK3; SGK; SIK2; SIK; SLK; SNRK; SRC; SRMS; SRPK1; SRPK2; SRPK3; STK16; STK33; STK35.
Holding throughout (settings): concentration: 1 μM,replicates: in singlicate; n = 1
Test [1] relates to T1, RSK4(Kin.Dom.1-N-terminal).
T1 construct: gene RPS6KA6

For test [2], the system named is T2, RSK4(Kin.Dom.2-C-terminal).
T2 construct: gene RPS6KA6

Another test has as its system T3, SNARK.
T3 construct: gene NUAK2
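Further: KINOMEscan kinase panel screen.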

For `COc1cccc(C2=C(Nc3cccc(Cl)c3)C(=O)NC2=O)c1` [SB-341556], the “%Inh” value in test [1] is 43%; in test [2], 76%; with S6K1 it was 23%; with SBK1 it was 19%; in the test on SGK2 it was 0%; with SGK3, 9%. The “%Inh” value in the test with SGK was 3%; with SIK2, 99.9%; in the test on SIK it was 0%; in the test with SLK, 92.2%; with SNARK, 47%; in the test on SNRK, 9%. Also, the “%Inh” value is on record as 0% in the test on SRC; 0% with SRMS; 42% in the test with SRPK1; 0% in the test on SRPK2; 24% with SRPK3; 14% in the test with STK16. Besides, the results for the “%Inh” value in the test on STK33 and in the test on STK35 were 0% and 94.9%, respectively.
On to `CCOC(=O)N1CCC(n2cnc(-c3ccc(F)cc3)c2-c2ccnc(N)n2)CC1` [SB-219952], for which the “%Inh” value was found to be 9% in test [1]; 65% in test [2]; 22% in the test on S6K1; 0% in the test with SBK1; 33% in the test on SGK2; 6% in the test with SGK3. For the same compound, the “%Inh” value with SGK is reported as 17%; in the test with SIK2, 0%; with SIK, 0%; in the test with SLK, 0%; in the test on SNARK, 0%; with SNRK, 10%. Also, the “%Inh” value is reported as 0% in the test with SRC; 0% with SRMS; 9% in the test with SRPK1; 0% in the test with SRPK2; 28% in the test with SRPK3; 6% in the test with STK16. In addition, the “%Inh” value was determined as 0% in the test with STK33 and 38% in the test with STK35.
For the compound `Cn1ccc2ncnc(Oc3ccc(NC(=O)Nc4ccnc(C(F)(F)F)c4)c(Cl)c3)c21`, the “%Inh” value in test [1] is listed as 0%; in test [2], 2%; with S6K1, 0%; in the test on SBK1 it was 0%; in the test with SGK2, 10%; in the test with SGK3, 0%. Also, the “%Inh” value with SGK stood at 9%; with SIK2 it was 8%; in the test with SIK it was 4%; in the test with SLK, 10%; in the test on SNARK, 0%; with SNRK, 0%. Besides, the “%Inh” value was 13% in the test with SRC; 0% in the test on SRMS; 49% in the test on SRPK1; 0% in the test on SRPK2; 0% in the test with SRPK3; 0% in the test on STK16. For the same compound, the “%Inh” value was found to be 0% in the test on STK33 and 15% with STK35.
Turning to `Cc1n[nH]c2cc(Nc3ccnc(Nc4cccc(CN5CCOCC5)c4)n3)ccc12` [GW682569], the “%Inh” value in test [1] turned out to be 19%; in test [2], 16%; in the test with S6K1 it was 0%; with SBK1, 0%; with SGK2, 0%; in the test with SGK3, 17%. Further, the “%Inh” value amounted to 0% in the test on SGK; 33% in the test with SIK2; 46% in the test on SIK; 0% with SLK; 25% in the test on SNARK; 0% in the test on SNRK. Moreover, the “%Inh” value in the test on SRC is given as 77%; with SRMS, 0%; with SRPK1, 92.2%; in the test with SRPK2 it was 13%; in the test with SRPK3 it was 65%; in the test on STK16, 90.8%. The “%Inh” value in the test on STK33 and with STK35 was 0% in each case.
As for `OCCn1cc(-c2cnc3nnn(Cc4ccc5ncccc5c4)c3n2)cn1`, the “%Inh” value is on record as 0% in test [1]; 1% in test [2]; 0% in the test with S6K1; 0% with SBK1; 0% in the test with SGK2; 15% with SGK3. Moreover, the “%Inh” value with SGK, with SIK2, with SIK, in the test with SLK, in the test with SNARK and in the test with SNRK was 0% each time. The “%Inh” value with SRC worked out at 0%; with SRMS, 0%; in the test on SRPK1, 0%; in the test on SRPK2, 4%; with SRPK3, 0%; in the test on STK16 it was 0%. In addition, the “%Inh” value in the test with STK33 and in the test with STK35 was 0% in each case.
In the case of `Cn1ccc2ncnc(Oc3ccc(NC(=O)Nc4cc(C(C)(C)C)on4)c(Cl)c3)c21`, the “%Inh” value in test [1] was 26%; in test [2] it was 18%; in the test with S6K1, 6%; in the test on SBK1, 13%; in the test with SGK2, 24%; with SGK3, 0%. In addition, the “%Inh” value is 10% with SGK; 4% in the test with SIK2; 11% with SIK; 97.7% in the test with SLK; 0% with SNARK; 13% in the test with SNRK. Also, the “%Inh” value worked out at 44% in the test with SRC; 0% with SRMS; 80% in the test on SRPK1; 0% with SRPK2; 0% in the test on SRPK3; 2% in the test with STK16. Besides, the “%Inh” value with STK33 came to 64%; in the test with STK35, 30%.
`Cc1nnc(-c2ccc3occ(-c4ccc(S(C)=O)cc4)c3n2)o1` (centres unmarked): the “%Inh” value in test [1] is 0%; in test [2], 15%; with S6K1, 0%; in the test with SBK1, 0%; in the test on SGK2, 0%; in the test with SGK3 it was 0%. Moreover, the “%Inh” value with SGK came out at 0%; in the test with SIK2 it was 59%; in the test on SIK it was 4%; in the test on SLK it was 0%; in the test with SNARK, 0%; with SNRK, 0%. Moreover, the “%Inh” value with SRC was found to be 0%; with SRMS, 0%; with SRPK1, 0%; in the test on SRPK2, 0%; in the test with SRPK3, 0%; in the test on STK16, 11%. The “%Inh” value in the test with STK33 stood at 0%; in the test with STK35, 45%.
As for `CC(C)S(=O)(=O)N1CCN(Cc2ccc3c(c2)nc(NC(=O)c2ccsc2)n3C[C@H](O)c2ccccc2)CC1` [GW635815], the “%Inh” value in test [1] worked out at 54%; in test [2] it was 9%; in the test on S6K1 it was 13%; in the test on SBK1 it was 59%; in the test on SGK2, 0%; in the test with SGK3 it was 3%. Also, the “%Inh” value in the test on SGK was 0%; with SIK2, 19%; with SIK, 0%; in the test with SLK, 33%; in the test on SNARK, 23%; with SNRK, 0%. Besides, the “%Inh” value in the test on SRC is given as 96.3%; with SRMS it was 1%; with SRPK1, 0%; in the test with SRPK2, 0%; with SRPK3, 0%; with STK16, 83%. Moreover, the “%Inh” value worked out at 60% in the test with STK33 and 0% in the test on STK35.
On to `Cc1cccc(-c2nc(Nc3ccncc3)c3sccc3n2)n1` [GW869641], for which the “%Inh” value in [1] is 41%; in test [2], 37%; in the test on S6K1 it was 13%; with SBK1, 58%; in the test on SGK2 it was 11%; in the test on SGK3, 27%. Further, the “%Inh” value in the test with SGK is 24%; with SIK2, 0%; in the test with SIK, 7%; in the test on SLK, 57%; with SNARK, 29%; in the test on SNRK, 25%. The “%Inh” value in the test with SRC is on record as 12%; in the test with SRMS, 21%; with SRPK1, 7%; in the test on SRPK2, 0%; in the test on SRPK3, 24%; in the test with STK16, 16%. The “%Inh” value in the test with STK33 came out at 27%; in the test on STK35, 1%.
With `NC(=O)Nc1sc(-c2ccc(F)cc2)cc1C(N)=O` [GW789449], the “%Inh” value in test [1] is given as 76%; in [2] it was 4%; in the test on S6K1 it was 3%; in the test with SBK1, 16%; in the test with SGK2, 10%; with SGK3, 31%. Moreover, the “%Inh” value in the test on SGK turned out to be 1%; with SIK2, 16%; in the test with SIK, 21%; with SLK, 25%; with SNARK, 75%; in the test on SNRK, 6%. Also, the “%Inh” value in the test with SRC is 55%; in the test with SRMS, 18%; in the test on SRPK1, 81%; with SRPK2, 35%; with SRPK3, 90.6%; in the test with STK16, 26%. Also, the “%Inh” value in the test on STK33 and in the test with STK35 was 0% each time.
